Source: PubChem BioAssay (Tox21)
Results filed as inconclusive are left out. Active and inactive are the calls of the source. Calls follow the shape of the dose curve; as a rule, active = well fitted curve in the direction sought with a large enough effect in the repeat runs; inconclusive = weak or mixed curves; inactive = no such curve, though single readings can be large; an effect the other way counts as inactive or inconclusive.

Legend:
[1] = A CellTox Green Cytotoxicity Assay to monitor cytotoxicity in HepG2 cells - 16 hour (AID 1224876); also: nearly all actives have a fitted effect of over 45% in size
Method in brief: (§1)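 Read-out is fluorescence of a cyanine dye excluded from live cells that stains DNA of dead HepG2 cells, with signal proportional to cytotoxicity. Plates were read at 0, 8, 16, 24, 32 and 40 h after compound addition.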

[2] = qHTS RealTime-Glo MT Cell Viability Assay in HepG2 cells - 32 hour (AID 1224877); also: nearly all actives have a fitted effect of over 55% in size
Method in brief: (§2)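 Cell number in HepG2 cultures estimated from NanoLuc luminescence generated by metabolic reduction of a prosubstrate by living cells. The homogeneous, nonlytic format allowed repeated reads at 0, 8, 16, 24, 32 and 40 h of compound exposure.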

[3] = A CellTox Green Cytotoxicity Assay to monitor cytotoxicity in HepG2 cells - 24 hour (AID 1224878); also: nearly all actives have a fitted effect of over 45% in size
Method in brief: as §1

[4] = A CellTox Green Cytotoxicity Assay to monitor cytotoxicity in HepG2 cells - 40 hour (AID 1224879); also: nearly all actives have a fitted effect of over 40% in size; also: potency is read from the fitted curve at half-maximal effect
Method in brief: as §1

[5] = qHTS RealTime-Glo MT Cell Viability Assay in HEK293 cells - 0 hour (AID 1224880); also: top concentration of the series differs between compounds; nearly all actives have a fitted effect of over 45% in size
Method in brief: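 Cells were seeded together with NanoLuc luciferase and a prosubstrate that viable cells reduce to a luciferase substrate. After a 5 h incubation at 37 C/5% CO2, compounds were added and luminescence was measured repeatedly during 40 h of treatment.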

[6] = A CellTox Green Cytotoxicity Assay to monitor cytotoxicity in HEK293 cells - 32 hour (AID 1224881); also: nearly all actives have a fitted effect of over 40% in size; also: potency is read from the fitted curve at half-maximal effect
Method in brief: (§3)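 Nonlytic real-time cytotoxicity: HEK293 + CellTox Green reagent plated, 5 h preincubation, pintool compound addition (23 nL in DMSO), 37 C for 40 h, fluorescence measured at successive time points.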

[7] = A CellTox Green Cytotoxicity Assay to monitor cytotoxicity in HepG2 cells - 0 hour (AID 1224882); also: nearly all actives have a fitted effect of over 35% in size
Method in brief: as §1

[8] = A CellTox Green Cytotoxicity Assay to monitor cytotoxicity in HepG2 cells - 32 hour (AID 1224883); also: nearly all actives have a fitted effect of over 50% in size
Method in brief: as §1

[9] = A CellTox Green Cytotoxicity Assay to monitor cytotoxicity in HEK293 cells - 8 hour (AID 1224884); also: nearly all actives have a fitted effect of over 35% in size
Method in brief: as §3

[10] = qHTS RealTime-Glo MT Cell Viability Assay in HepG2 cells - 16 hour (AID 1224885); also: nearly all actives have a fitted effect of over 50% in size
Method in brief: as §2
% is scaled to controls: 0 for no effect and ±100 for the full control effect.

CC1(C)Cc2cccc(N)c2O1
inactive: Potency [1] | outcome [2] | Potency [3] | Potency [4] | Potency [5] | Potency [6] | Potency [7] | Potency [8] | Potency [9] | outcome [10]

O/N=C/C=N/O
inactive: Potency [1] | outcome [2] | Potency [3] | Potency [4] | Potency [5] | Potency [6] | Potency [7] | Potency [8] | Potency [9] | outcome [10]

COC(=O)/C=C\C(=O)O
inactive: Potency [1] | outcome [2] | Potency [3] | Potency [4] | Potency [5] | Potency [6] | Potency [7] | Potency [8] | Potency [9] | outcome [10]

C=CCCCC
inactive: Potency [1] | outcome [2] | Potency [3] | Potency [4] | Potency [5] | Potency [6] | Potency [7] | Potency [8] | Potency [9] | outcome [10]

CC(Oc1cc(Cl)ccc1Cl)C(=O)O (stereo unspecified)
inactive: Potency [1] | outcome [2] | Potency [3] | Potency [4] | Potency [5] | Potency [6] | Potency [7] | Potency [8] | Potency [9] | outcome [10]

CC(C)[C@H]1CC[C@H](C)C[C@@H]1O
inactive: Potency [1] | outcome [2] | Potency [3] | Potency [4] | Potency [5] | Potency [6] | Potency [7] | Potency [8] | Potency [9] | outcome [10]

CC(C)Nc1ccccc1
inactive: Potency [1] | outcome [2] | Potency [3] | Potency [4] | Potency [5] | Potency [6] | Potency [7] | Potency [8] | Potency [9] | outcome [10]

C=CCSSCCC
inactive: Potency [1] | outcome [2] | Potency [3] | Potency [4] | Potency [5] | Potency [6] | Potency [7] | Potency [8] | Potency [9] | outcome [10]

CCO[Si](CC)(OCC)OCC
inactive: Potency [1] | outcome [2] | Potency [3] | Potency [4] | Potency [5] | Potency [6] | Potency [7] | Potency [8] | Potency [9] | outcome [10]

COc1nc(N)nc2nc[nH]c12
inactive: Potency [1] | outcome [2] | Potency [3] | Potency [4] | Potency [5] | Potency [6] | Potency [7] | Potency [8] | Potency [9] | outcome [10]

OC1(c2ccc(Cl)cc2)CCNCC1
inactive: Potency [1] | outcome [2] | Potency [3] | Potency [4] | Potency [5] | Potency [6] | Potency [7] | Potency [8] | Potency [9] | outcome [10]

CCOCCOCC
inactive: Potency [1] | outcome [2] | Potency [3] | Potency [4] | Potency [5] | Potency [6] | Potency [7] | Potency [8] | Potency [9] | outcome [10]

C=CCOC(=O)CCCCCC
inactive: Potency [1] | outcome [2] | Potency [3] | Potency [4] | Potency [5] | Potency [6] | Potency [8] | Potency [9] | outcome [10]

Cc1ccc2c(c1)C(=O)c1ccccc1C2=O
inactive: Potency [1] | outcome [2] | Potency [3] | Potency [4] | Potency [6] | Potency [7] | Potency [8] | Potency [9] | outcome [10]

CSc1cnccn1
inactive: Potency [1] | outcome [2] | Potency [3] | Potency [4] | Potency [6] | Potency [7] | Potency [8] | Potency [9] | outcome [10]

CC1(C)[C@H]2CC[C@](C)(C2)[C@H]1O
inactive: Potency [1] | outcome [2] | Potency [3] | Potency [4] | Potency [6] | Potency [7] | Potency [8] | Potency [9] | outcome [10]

C/C=C(\C)C(=O)OCCc1ccccc1
inactive: Potency [1] | outcome [2] | Potency [3] | Potency [4] | Potency [5] | Potency [8] | outcome [10]

CC1=C(O)C(=O)C(C)O1 (stereo unspecified)
inactive: Potency [1] | outcome [2] | Potency [3] | Potency [4] | Potency [5] | Potency [6] | Potency [8] | Potency [9] | outcome [10]

CC(C)COC(=O)c1ccccc1
inactive: Potency [1] | outcome [2] | Potency [3] | Potency [4] | Potency [5] | Potency [6] | Potency [8] | Potency [9] | outcome [10]

O=C(O)CCCCCC(=O)O
inactive: Potency [1] | outcome [2] | Potency [3] | Potency [4] | Potency [5] | Potency [8] | outcome [10]
active: Potency [6] 22 µM

O=C(O)CSCC(=O)NC1CCSC1=O (stereo unspecified)
inactive: Potency [1] | outcome [2] | Potency [3] | Potency [4] | Potency [5] | Potency [6] | Potency [8] | Potency [9] | outcome [10]

CCCCCCC1(C)CCC(=O)O1 (stereo unspecified)
inactive: Potency [1] | outcome [2] | Potency [3] | Potency [4] | Potency [5] | Potency [6] | Potency [8] | Potency [9] | outcome [10]

COc1cc2c(cc1OC)C(=O)C(CC1CCN(Cc3ccccc3)CC1)C2 (stereo unspecified)
active: Potency [4] 21.3 µM
inactive: Potency [1] | outcome [2] | Potency [3] | Potency [5] | Potency [6] | Potency [9] | outcome [10]

CC(C)CO
inactive: Potency [1] | outcome [2] | Potency [3] | Potency [4] | Potency [5] | Potency [8] | Potency [9] | outcome [10]

CCCCCC(C)O (stereo unspecified)
inactive: Potency [1] | outcome [2] | Potency [3] | Potency [4] | Potency [6] | Potency [7] | Potency [8] | Potency [9] | outcome [10]

O=S(=O)(O)c1ccc2c(N=Nc3ccc(S(=O)(=O)O)c4ccccc34)c(O)c(S(=O)(=O)O)cc2c1
inactive: cytotoxicity increase [1] -11.6% [at 6.97 µM] | activity change, negative = cytotoxic [2] -3.7% [at 6.97 µM] | cytotoxicity [3] -12.7% [at 6.97 µM] | cytotoxicity increase [4] -16.2% [at 6.97 µM] | activity change, negative = cytotoxicity [5] 7.55% [at 6.97 µM] | cytotoxicity increase [6] 8.52% [at 6.97 µM] | cytotoxicity increase [8] -12.7% [at 6.97 µM] | cytotoxicity increase [9] 7.19% [at 6.97 µM] | activity change, negative = cytotoxic [10] 0.447% [at 6.97 µM]
